Test results reported in ChEMBL document CHEMBL4296182, “CO-ADD screening of NIH NCI Diversity Set V”.
For part of these data: Potency and affinity values are given separately.

Columns and labels:
[1] = test system: Staphylococcus aureus; experiment: Antibacterial activity against Staphylococcus aureus MRSA ATCC 43300 (CO-ADD:GP_020); MIC in CAMBH media using NBS plates, by Resazurin F(560/590); format: functional; conditions: Concentration 20 uM, ASSAY_TEST Inhibition of Bacterial Growth, detection method Resazurin, Fluorescence (ex560/em590), MEDIA CAMHB, plate type 384well, CORNING #3640, time 18 hr
[2] = test system: Acinetobacter baumannii; experiment: Antibacterial activity against Acinetobacter baumannii ATCC 19606 (CO-ADD:GN_034); MIC in CAMBH media using NBS plates, by Resazurin F(560/590); format: functional; conditions: Concentration 20 uM, ASSAY_TEST Inhibition of Bacterial Growth, detection method Resazurin, Fluorescence (ex560/em590), MEDIA CAMHB, plate type 384well, CORNING #3640, time 18 hr
[3] = test system: Escherichia coli; experiment: Antibacterial activity against Escherichia coli ATCC 25922 (CO-ADD:GN_001); MIC in CAMBH media using NBS plates, by Resazurin F(560/590); format: functional; conditions: Concentration 20 uM, ASSAY_TEST Inhibition of Bacterial Growth, detection method Resazurin, Fluorescence (ex560/em590), MEDIA CAMHB, plate type 384well, CORNING #3640, time 18 hr
[4] = test system: Klebsiella pneumoniae; conditions: Concentration 20 uM; ASSAY_TEST Inhibition of Bacterial Growth; detection method Absorption (OD600); MEDIA CAMHB; plate type 384well; NBS; CORNING #3640; time 18 hr
[5] = test system: Candida albicans; conditions: 20 µM
[6] = test system: Cryptococcus neoformans; conditions: Concentration 20 uM; ASSAY_TEST Inhibition of Fungal Growth; detection method Resazurin; Absorption (OD600-OD570); plate type 384well; NBS; CORNING #3640

SMILES	Inhibition [1] [%]	Inhibition [2] [%]	Inhibition [3] [%]	Inhibition [4] [%]	Inhibition [5] [%]	Inhibition [6] [%]
O=C(Nc1nc2ccccc2s1)Nc1ccc([N+](=O)[O-])cc1Cl	3.4	12.6	-5.05	8.17	4.63	-2.66
C=CCN(CC=C)C(=O)Nc1cc(OC)ccc1OC	-0.3	-10.17	5.84	8.16	3.21	-3.48
COc1ccc2nc3cc(Cl)ccc3c(C#N)c2c1	10.22	12.04	6.91	7.74	4.11	-4.51
Cc1ccc(S(=O)(=O)CCOC(=O)CNC(=O)OCc2ccccc2)cc1	0.28	8.19	0.72	12.65	2.97	-8.5
CN(C)S(=O)(=O)N1C(=O)c2ccccc2C1=O	5.4	12.12	-0.21	11.91	5.89	-1.33
O=[N+]([O-])c1ccc2c3ccccc3[s+]([O-])c2c1 (stereo unspecified)	5.76	5.87	8.3	9.17	6.79	-11.15
Cc1nc2ccc(N)nc2nc1C	15.94	-14.31	16.52	12.13	-1.28	-2.36
Clc1nc(NCCc2ccccc2)c2c[nH]nc2n1	2.77	12.4	0.9	13.65	5.89	-10.39
O=C(O)c1cc(Cl)nnc1O	15.87	-4.6	13.02	-7.82	-1.79	-6.94
C#CCNc1ccc(C(=O)OCC)cc1	7.69	8.65	-0.61	11.49	5	-3.8
c1ccc(-c2nnc(-c3ccccn3)[nH]2)nc1	12.66	11.56	-1.7	7.68	4.71	-5.04
COc1ccc(C(C)=O)cc1CO/N=C1\CSCc2ccccc21	16.78	9.55	4.94	9.39	18.6	-2.91
Nc1ccc2c(c1)N=[N+]([O-])c1cc(N)ccc1C2	12.24	-9.52	10.77	23.9	-4.33	-8.98
CCc1cccc2[nH]c3cc([N+](=O)[O-])ccc3c12	6.44	1.17	2.96	-4.47	9.1	12.93
N=C(N)NC(=S)Nc1ccc(Cl)cc1	29.08	3.91	19.57	9.15	20	-7.26
O=C(Nc1ccccc1)Oc1cccnc1O	7.3	9.45	-1.58	18.58	5.22	-7.26
CN1N=C/C(=C/NC(N)=O)C1=O	-2.54	-2.43	9.08	2.78	0.49	-3.93
C=C1S/C(=N\c2c(C)cccc2Cl)N(C(=O)c2sc3ccccc3c2Cl)C12CCCCC2	4.2	0.82	-2.79	4.92	5.73	0.57
COc1cc2c(c3c1c(=O)c1cccc(F)c1n3C)C=CC(C)(C)O2	18.94	5.21	5.53	10.26	1.02	-11.93
Oc1cc(-n2cccn2)c(O)cc1-n1cccn1	6.47	8.87	-3.84	16.86	25.5	-4.6
CC(C)C(=O)c1ccc(O)c(O)c1	-0.55	-3.52	-12.2	9.02	3.31	21.92
Cc1ccc(N2CCN(CC(O)COc3cccc(C)c3)CC2)cc1 (stereo unspecified)	10.15	-11.82	15.19	10.88	-0.24	-16.06
NNC(=O)c1nnsc1-c1csnn1	-28.09	0.78	-18.51	1.34	13.6	15.04
Nc1ccc(/N=N/c2ccccc2Cl)c(N)n1	4.22	-1.2	2.51	18.4	14.2	-16.58
COc1cc(CCC(=O)O)on1	9.35	-6.5	10.23	8.1	-0.47	-11.79
NC(CC(=O)Nc1cc(C(F)(F)F)ccc1Cl)=NO	9.76	-1.74	-6.61	22.22	3.79	-11.78

SMILES	Inhibition [1] [%]	Inhibition [2] [%]	Inhibition [3] [%]	Inhibition [4] [%]	Inhibition [5] [%]	Inhibition [6] [%]
CC(C)(C)N=C(S)NC(C)(C)C	10.55	-9.16	4.33	8.8	1	-0.12
CN(C)S(=O)(=O)Nc1cccc(Br)c1	1.46	-10.63	3.48	2.53	4.88	43.58
Cc1c(COC(=O)NC(C)C)c(COC(=O)NC(C)C)c2n1CS(=O)(=O)C2	22.95	-7.7	11.68	15.71	3.64	-8.35
O=C(Nc1cccc(Cl)c1)Nc1nccs1	1.33	-6.03	8.66	7.36	3.47	-22.98
ON=C(NCc1ccccc1)c1ccccc1	-15.15	6.48	-18.65	2.92	-0.43	19.05
O=c1[nH]c2c(cnn2-c2ccc(Cl)cc2)c(=O)n1-c1cccc(Cl)c1	5.86	6.48	-10.38	28.41	2.46	-10.88
CCOC(=O)C1(C#N)C(=O)CS/C1=N/c1ccccc1Cl (stereo unspecified)	19.69	6.45	0.68	8.87	1.9	-13.01
COc1ccc(C(=O)O)nc1C	-3.26	-9.48	11.67	7.05	-1.1	-14
CCCCCc1cccnc1	1.69	-4.62	11.47	10.71	2.3	-0.18
NCC(=O)c1cccc2ccc[n+]([O-])c12	9.77	5.17	0.84	20.91	0.31	-8.51
CC(C)COc1nc2c(c(=O)n(C)c(=O)n2C)n1C	-1.72	11.63	12.8	5.36	2.67	-14.97
CN(C)S(=O)(=O)c1ccc(N)c([N+](=O)[O-])c1	-6.85	12.87	8.14	9.42	1.38	-8.3
O=C(O)c1nc2nc(Cl)c(Cl)nc2[nH]1	-9.71	8.37	0.88	10.97	3.92	-11.32
C(COC1CC2CC1C1C2CC2OC21)OC1CC2CC1C1C2CC2OC21 (stereo unspecified)	7.31	15	5.47	11.14	-1.79	-10.71
Nc1ccn(C2OC(CCl)C(O)C2O)c(=O)n1 (stereo unspecified)	16.82	-8.52	10.09	13.7	0.99	-4.88
Cc1ccc(-c2nc(-c3nccc4ccccc34)oc2-c2ccccc2)cc1	17.39	5.86	4.4	6.85	18.7	-2.8
CCN(CC)CCNC(=O)C(Cl)=C1C(Cl)=C(Cl)C(Cl)=C1Cl	7.61	6.92	-4.74	29.33	1.86	-2.01
CCOC(=O)Nc1ccc(C(=O)/C=C/c2ccccc2)cc1	8.55	3.76	-2.1	17.43	6.26	-5.25
C=C(C)CN1C(=O)C(C)S/C1=N/N=C1/SCC(=O)N1C (stereo unspecified)	12.61	8.16	1.61	14.62	6.81	-8.83
O=C1CCCC1C(=O)Nc1ccc2ccccc2c1 (stereo unspecified)	9.31	10.21	-4.09	17.7	10.3	-1.69
Clc1nnc2c3ccccc3ccn12	-3.22	2.03	3.3	8.71	1.01	-9.43
Cc1cc(N(C)C)ccc1/N=N/c1ccc2ncccc2c1	1.18	-8.44	5.41	5.32	3.26	-12.5
C=CCSc1n[nH]c(-c2cccs2)n1	7.65	11.99	1.25	19.42	2.69	-4.46
O=C(NN1CCCCC1)NN1CCCCC1	9.98	7.95	2.92	-4.05	1.96	-2.31
COC(=O)c1ccc(Cn2cnc3c(Cl)ncnc32)cc1	-16.45	0.57	-10.62	2.87	-1.99	15.29
